High-throughput results as filed in PubChem BioAssay.
Pf growth 96h: P. falciparum growth inhibition at 96 hours; actives 6.9% (n = 320,000); Potency, µM (top dose mostly 28.7 µM), without a hit: top-dose activity change, negative = inhibition, usual class: inhibitors; P. falciparum luciferase reporter growth, 96 h
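Plates of compound plus infected erythrocytes (2% hematocrit, 0.05% parasitemia final) incubate 96 hours, 37 C, 5% CO2. Detection reagent added; reduced luminescence from the parasites' luciferase reporter flags inhibition.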
AMA1 RON2 block: AMA1-RON2 (P. falciparum) interaction inhibition | AlphaScreen AMA1-biotinylated RON2 peptide binding | AID 720542 | actives 0.2% (n = 360,000) | Potency, µM (titrated, usually from 58.2 µM), inactives show at the highest dose activity change, negative = inhibition, actives largely listed as inhibitors;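 also: 0% = vehicle wells and -100% = peptide control; nearly all actives have a fitted effect of over 45% in size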
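AMA1 (3D7) with his tag at 25 nM final met compounds first, then biotinylated RON2 peptide at 25 nM; detection used donor plus acceptor beads, 10 µg/mL apiece, read by AlphaScreen after 30 min at room temperature.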
Pf growth 48h: P. falciparum growth inhibition at 48 hours (one generation); P. falciparum luciferase growth in erythrocytes, 48 h; Potency, µM (doses to about 28.7 µM), for the others: top-dose activity change, negative = inhibition, hits mostly inhibitors; actives 5.9% (n = 310,000)
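Here the parasites carry a stable luciferase gene and grow inside erythrocytes in Albumax-based RPMI medium with compound for one erythrocytic cycle. Activity is scored as loss of luminescent signal.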
HCV inh: HCV inhibition | actives 3.4% (n = 340,000) | Huh7.5.1 HCVcc-Cre infection, luciferase reporter, 44 h | AID 651820 | Potency, µM (titrated, usually from 41.8 µM), without a hit: at the top dose activity change, negative = inhibition, hits mostly inhibitors
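Seed cells (1,000/well) for 4 h; treat with compound and infect with HCVcc-Cre, moi about 0.5. Incubate 44 h, then detect luciferase activity.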
* = called active by the depositor; i = inactive; ? = inconclusive; . = no result shown; [ ] = another dose, or the depositor's remark. Only some compounds are listed: those with a hit (about 11% of all), similar ones and a draw of the others. Calls follow the shape of the dose curve; as a rule, active = well fitted curve in the direction sought with a large enough effect; inconclusive = small, poorly fitted or top-dose-only effect, or another doubt; inactive = no such curve, though single readings can be large; an effect the other way counts as inactive or inconclusive. Unless noted, % is scaled to controls: 0 for no effect and ±100 for the full control effect; potency is read from the fitted curve at half-maximal effect.

SMILES	Pf growth 96h	AMA1 RON2 block	Pf growth 48h	HCV inh
Clc1ccc(Sc2cc(Cl)c(-c3ccccc3)nn2)cc1	-6%	-7%	?	-7%
Brc1cc2[nH]cnc2c2ccccc12	.	-5%	?	10µM*
CN(C)CCN(C)C1CN(Cc2ccc([N+](=O)[O-])cc2)S(=O)(=O)C1 (centres undefined)	.	4%	.	.
COCCNC(=O)N1[C@H]2CC[C@@H]1C(C(=O)OC)=C(c1ccc(OC)c(OC)c1)C2	11%	-10%	25%	18%
CCn1c(SCC(N)=O)nc2sc3c(c2c1=O)CCN(C)C3	?	7%	1.3µM*	-8%
COC(=O)C1=C(c2ccc(F)cc2OCc2ccccc2)C[C@@H]2CC[C@H]1N2C(=O)NCc1ccc(C)cc1	?	15%	9.3µM*	?
O=S(=O)(c1ccccc1)[C@@]1(c2ccc(Br)cc2)C[C@@H]2ON=C(c3cccc(Br)c3)[C@@H]2C1	?	-1%	9.3µM*	12%
CN(Cc1ccccc1)C(=O)[C@@H]1CCCN1C(=O)[C@@H]1CCCN1C(=O)OC(C)(C)C	.	3%	.	.
CCCNc1nc(-c2cc(-c3ccc(Cl)cc3)on2)cc(C(C)C)n1	42%	18%	16%	15%
N#CCC(=O)Nc1ccc(C(=O)OCC(=O)c2ccc3c(c2)NC(=O)CO3)cc1	?	-18%	13µM*	1%
Cc1nc2ccc([N+](=O)[O-])cc2c(=O)n1Cc1ccc(Br)cc1	3.3µM*	-6%	4%	?
COc1ccc(CNC(=O)C[C@H]2C[C@H](C(=O)N(C(C)C)C(C)C)[C@@]3(C)c4[nH]c5ccc(Cl)cc5c4CCN3C2=O)cc1OC	.	-15%	.	13µM*
O=C(Nc1ccccc1F)C1COc2ccccc2O1 (centres undefined)	?	21%	8%	8%
O=C1CNC(=S)N1CCCc1ccccc1	9%	1%	21%	13%
CC(C)CC(=O)Nc1ccc(Nc2ccccc2)cc1	18%	-17%	29%	2.8µM*
COCc1nnc(NS(=O)(=O)c2ccc(Br)cc2)s1	?	-3%	12%	?
Cc1ccc(N(CC(=O)NC2CCCCC2C)S(=O)(=O)c2c(C)noc2C)cc1 (centres undefined)	9.3µM*	14%	?	17%
c1ccc(CN2C3=NCCN3c3ccccc32)cc1	?	15%	-20%	?
COc1ccc(C(=O)NC2=NCCS2)cc1S(=O)(=O)N1CCCCC1C (centres undefined)	?	38%	?	-7%
CCC(CO)Oc1cc(NCc2ccc(Cl)cc2)c2ncn(C(C)C)c2c1 (centres undefined)	.	-13%	.	2.2µM*
COc1cc(CN2CC(=O)N(c3ccc(C)c(C)c3)C2=S)cc(OC)c1OC	13%	-8%	1µM*	?
O=C(COC(=O)c1ccc(F)cc1)NC1CC1	4%	-2%	3%	18%
CCC(=O)NCCc1nc2cc(NC(=O)c3ccc(F)cc3)ccc2n1C	204%	0%	-19%[0.00184 µM]	4%
O=C(NCCc1csc(-c2cccnc2)n1)c1c(F)cccc1F	-1%	3%	-19%	11µM*
Cn1c(Cl)nc2c1c(=O)n(Cc1cccc(Br)c1)c(=O)n2C	57%	3%	-18%	13µM*
SMILES	Pf growth 96h	AMA1 RON2 block	Pf growth 48h	HCV inh
Oc1ccc2ccccc2c1C=NCc1ccccc1	13µM*	42%	?	7%
CC(C)CN(C(=O)COC(=O)c1ccccc1SCC(=O)N1CCCC1)C1CCS(=O)(=O)C1 (centres undefined)	.	10µM*	.	16%
CCOc1ccccc1NC(=O)C1CCCN(c2c(CC)c(C)nc3ncnn23)C1 (centres undefined)	13%	7%	10µM*	13µM*
COC(=O)C1=C(c2cccc(OCc3ccccc3)c2)C[C@@H]2CC[C@H]1N2C	.	-5%	.	.
CCOC(=O)COc1cc(Br)c(C2NC(=O)NC(C)=C2C(C)=O)cc1OCC (centres undefined)	9.3µM*	17%	.	.
COc1ccc(O)c(/C=N/NC(=O)c2cccc(N3CCCC3=O)c2)c1	33%	75%	?	?
CCOc1cc2c(cc1OCC)-n1cccc1C(c1ccccc1O)NC2 (centres undefined)	6%	-18%	8.3µM*	-5%
COC(=O)c1c(-c2ccc(OC)cc2)oc2ccccc12	49%	75%	0%	?
CCCCc1nnc(NC(=O)C23CC4CC(CC(NC(C)=O)(C4)C2)C3)s1	-15%	-3%	-2%	0%
CCc1cccc(NC(=O)C2CCCN2S(=O)(=O)c2ccccc2C(F)(F)F)c1 (centres undefined)	?	16%	?	-34%
Cc1ccc(N2Cc3ccccc3C2=N)cc1[N+](=O)[O-]	13%	-7%	-2%	13%
CC(=O)c1ccc(NC(=O)CCS(=O)(=O)c2ccc3c(c2)n(C)c(=O)c(=O)n3C)cc1	9.3µM*	12%	40%	17%
Cc1ccc(S(=O)(=O)N2CCCC(c3nc4c(nnn4Cc4ccc5c(c4)OCCO5)c(=O)[nH]3)C2)cc1 (centres undefined)	?	0%	?	-4%
CC(C)N(C(=O)[C@H]1CC(CC(=O)NCC23CC4CC(CC(C4)C2)C3)C(=O)N2CCc3c([nH]c4ccccc34)[C@]12C)C(C)C (some centres undefined)	.	-1%	.	3.2µM*
CC(=O)Nc1ccc(SC[C@H](Cc2ccccc2)N2CC[C@@H](O)CCC2=O)cc1	?	-3%	4%	-12%
CCCCC1=CC2=CC(=O)C(C)(OC(=O)CC)C(=O)C2=CN1Cc1ccco1 (centres undefined)	?	-18%	31%	-19%
COc1ccc(CC(=O)N2CCN(c3ccccc3OC)CC2)cc1OC	?	-6%	6%	-23%
CCNC(=O)NC(=O)C(C)OC(=O)c1cccn1C (centres undefined)	79%	6%	10µM*	11%
COc1ccc(C(=O)Nc2nc(CC(=O)NCCc3cccc(OC)c3)cs2)cc1	?	-8%	-24%	?
CC(C)n1c(CNC(=O)c2ccccc2F)nnc1SCC(=O)c1ccc(F)cc1	.	18%	.	0%
CCCCn1c(N)c(N(CC(C)C)C(=O)COC(=O)Cc2c(C)nc3ccccc3c2C)c(=O)[nH]c1=O	?	-11%	?	11%
Cc1nc2ncnn2c(N2CCCC(C(=O)Nc3ccc4c(c3)CCC4)C2)c1C (centres undefined)	154%	-9%	5.2µM*	10µM*
COc1ccc(S(=O)(=O)N2CCCC2CNC(=O)C(=O)NCc2ccccn2)cc1 (centres undefined)	-6%	19%	?	25%
COC(=O)C1=C(c2ccc(F)cc2F)C[C@@H]2CC[C@H]1N2C(=O)NCc1ccc2c(c1)OCO2	?	2%	?	-20%
Oc1ccccc1Nc1nc(-c2ccccc2O)nc2ccccc12	1.3µM*	0%	1µM*	?
COc1cccc(-c2cc(C(F)(F)F)nc(-n3cncn3)n2)c1	?	-8%	4%	-29%
CCOC(=O)c1nnsc1NC(=O)Nc1ccc(OC)cc1	27%	-10%	4.1µM*	-10%
